Experiment [1] is described as follows: optical density shifts of acrAB sulA E. coli – strain DRC41, OD650, 48 h, E. coli filamentation inducer project, primary screen (AID 1152).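 Further: E. coli MC1000 strain DRC41 lacking acrAB efflux pump and sulA.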 The conditions noted are these: higher = more signal, called active from +8 up or from −8 down.
Experiment [2] in a line: probe aLefty1 binding on compound microarray – biochemical, small-molecule microarray, 635/667 nm fluorescence, primary screen (AID 1153).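 Further: score merges spot fluorescence with signal-to-noise ratio from the scanned slide images.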 The conditions noted are these: higher = more signal.
Experiment [3] can be described thus: plasmodial surface anion channel blockers, osmotic lysis – cell-based, P. falciparum Indochina, OD700, 1 h, primary screen (AID 1154). The conditions noted are these: P. falciparum Indochina infected RBC osmotic lysis, higher = more signal, called active from +8 up or from −8 down.
Experiment [4] is described as follows: plasmodial surface anion channel blockers, osmotic lysis – cell-based, P. falciparum Indochina, OD700, 2 h, primary screen (AID 1155).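 Further: lysis reports solute entry through the parasite surface anion channel PSAC.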 The conditions noted are these: P. falciparum Indochina infected erythrocytes, higher = more signal, called active from +8 up or from −8 down.
The nature of experiment [5]: changes in parasitized red cell lysis, either direction – P. falciparum Indochina, OD700, 3 h, PSAC antagonist project, primary screen (AID 1156). The conditions noted are these: P. falciparum-infected erythrocytes, osmotic lysis, higher = more signal, called active from +8 up or from −8 down.
Experiment [6] is described as follows: plasmodial surface anion channel blockers, osmotic lysis – cell-based, P. falciparum Indochina, OD700, 18 h, primary screen (AID 1157). The conditions noted are these: P. falciparum Indochina infected erythrocytes, osmotic lysis OD700, 18 h; higher = more signal, called active from +8 up or from −8 down.
Experiment [7] in a line: S6 kinase pathway phospho-S6 level changes – cell-based, A549, cytoblot, luminescence, serum-stimulated, primary screen (AID 1158).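 Further: serum-stimulated A549 lung adenocarcinoma cells; signal is phosphorylated S6 detected by cytoblot immunostaining with HRP secondary.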 The conditions noted are these: 5 h, higher = more signal.
Experiment [8] addresses NADPH oxidase 2 (Homo sapiens) (UniProt P04839). Kind of experiment: compounds shifting NOX2 Amplex Red fluorescence – cell-based, HEK293-NOX2, PMA-stimulated, NOX inhibitor project, primary screen (AID 1159). Further: test concentration not given here. The conditions noted are these: 45 min, higher = more signal, called active from +8 up or from −8 down.
Experiment [9] concerns the target NADPH oxidase 4 (Homo sapiens) (UniProt Q9NPH5). Kind of experiment: compounds shifting NOX4 Amplex Red fluorescence – cell-based, HEK293-NOX4, tetracycline-induced, NOX inhibitor project, primary screen (AID 1160). The conditions noted are these: HEK293-NOX4, Amplex Red H2O2 fluorescence, 45 min; higher = more signal, called active from +8 up or from −8 down.
For experiment [10], the target named is NADPH oxidase 5 (Homo sapiens) (UniProt Q96PH1). Kind of experiment: compounds shifting NOX5 Amplex Red fluorescence – cell-based, HEK293-NOX5, NOX inhibitor project, primary screen (AID 1161). The conditions noted are these: HEK293-NOX5, ionomycin, 45 min, higher = more signal.
The nature of experiment [11]: compound effects on lung adenocarcinoma cell viability – A549, calcein-AM fluorescence, 48 h, basal, profiling panel (AID 1162). Further: test concentration not given here. The conditions noted are these: higher = more signal.
Experiment [12] in a line: compound effects on differentiated 3T3-L1 adipocyte viability – cell-based, 3T3-L1 adipocytes, calcein-AM fluorescence, 48 h, basal, profiling panel (AID 1163). Further: test concentration not given here. The conditions noted are these: 3T3-L1 adipocytes viability, higher = more signal.
Experiment [13] can be described thus: compound effects on hepatocellular carcinoma cell viability – HepG2, calcein-AM fluorescence, 48 h, basal, profiling panel (AID 1164). Further: test concentration not given here. The conditions noted are these: higher = more signal.
A short description of experiment [14]: compound effects on multiple myeloma cell viability – MM1S, calcein-AM fluorescence, 48 h, basal, profiling panel (AID 1165). Further: test concentration not given here. The conditions noted are these: higher = more signal.
Experiment [15] can be described thus: calcein-AM signal in unstimulated myeloma cells – cell-based, calcein-AM fluorescence, 48 h, PK04 Diversity Set, profiling panel (AID 1166).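 Further: cells grown under basal conditions without added stimulus; test concentration not given here.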 The conditions noted are these: RPMI8226 myeloma viability, higher = more signal.
Experiment [16] is described as follows: JC-1 mitochondrial signal, unstimulated HepG2 cells – cell-based, JC-1 fluorescence, 24 h, 100 nL compound, profiling panel (AID 1167). Further: test concentration not given here. The conditions noted are these: HepG2 mitochondrial potential, higher = more signal.
Experiment [17] in a line: JC-1 mitochondrial signal, unstimulated adipocytes – cell-based, JC-1 fluorescence, 3T3-L1 adipocytes, 24 h, 100 nL compound, profiling panel (AID 1168). Further: test concentration not given here. The conditions noted are these: JC-1 mitochondrial fluorescence, higher = more signal, called active from +8 up or from −8 down.
Experiment [18] in a line: JC-1 mitochondrial signal, unstimulated myeloma cells – cell-based, JC-1 fluorescence, RPMI8226, 24 h, 100 nL compound, profiling panel (AID 1169). Further: test concentration not given here. The conditions noted are these: JC-1 mitochondrial potential fluorescence, higher = more signal.
Experiment [19] in a line: JC-1 mitochondrial signal, unstimulated MM1S myeloma – cell-based, JC-1 fluorescence, 24 h, 100 nL compound, profiling panel (AID 1170). Further: test concentration not given here. The conditions noted are these: MM1S mitochondrial potential, higher = more signal.
Experiment [20] can be described thus: resazurin metabolic signal in A549 cells – cell-based, resazurin fluorescence, 24 h, PK04 Diversity Set, profiling panel (AID 1171). Further: test concentration not given here. The conditions noted are these: A549 viability, higher = more signal, called active from +8 up or from −8 down. (The colour change of resazurin is a common sign of viable cells or microbes.)

Structures are written as SMILES. Calls of active or inactive are those of the source.

NADPH oxidase 2 (Homo sapiens), sequence (P04839 whole entry, looked up): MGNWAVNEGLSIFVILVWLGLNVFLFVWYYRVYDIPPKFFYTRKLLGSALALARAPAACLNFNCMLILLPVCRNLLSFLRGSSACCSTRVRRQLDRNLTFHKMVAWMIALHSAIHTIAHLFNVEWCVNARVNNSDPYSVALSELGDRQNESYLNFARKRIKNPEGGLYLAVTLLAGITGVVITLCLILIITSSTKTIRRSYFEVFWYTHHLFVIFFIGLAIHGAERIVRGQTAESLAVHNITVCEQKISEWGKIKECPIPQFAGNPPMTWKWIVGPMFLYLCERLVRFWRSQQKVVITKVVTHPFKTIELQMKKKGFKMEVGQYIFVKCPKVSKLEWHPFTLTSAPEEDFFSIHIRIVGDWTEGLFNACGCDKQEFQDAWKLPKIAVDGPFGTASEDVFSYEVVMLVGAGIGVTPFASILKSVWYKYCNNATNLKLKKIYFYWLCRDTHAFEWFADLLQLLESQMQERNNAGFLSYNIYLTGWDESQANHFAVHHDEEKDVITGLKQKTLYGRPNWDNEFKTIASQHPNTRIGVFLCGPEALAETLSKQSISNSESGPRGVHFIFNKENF
NADPH oxidase 4 (Homo sapiens), sequence (Q9NPH5 whole entry, looked up): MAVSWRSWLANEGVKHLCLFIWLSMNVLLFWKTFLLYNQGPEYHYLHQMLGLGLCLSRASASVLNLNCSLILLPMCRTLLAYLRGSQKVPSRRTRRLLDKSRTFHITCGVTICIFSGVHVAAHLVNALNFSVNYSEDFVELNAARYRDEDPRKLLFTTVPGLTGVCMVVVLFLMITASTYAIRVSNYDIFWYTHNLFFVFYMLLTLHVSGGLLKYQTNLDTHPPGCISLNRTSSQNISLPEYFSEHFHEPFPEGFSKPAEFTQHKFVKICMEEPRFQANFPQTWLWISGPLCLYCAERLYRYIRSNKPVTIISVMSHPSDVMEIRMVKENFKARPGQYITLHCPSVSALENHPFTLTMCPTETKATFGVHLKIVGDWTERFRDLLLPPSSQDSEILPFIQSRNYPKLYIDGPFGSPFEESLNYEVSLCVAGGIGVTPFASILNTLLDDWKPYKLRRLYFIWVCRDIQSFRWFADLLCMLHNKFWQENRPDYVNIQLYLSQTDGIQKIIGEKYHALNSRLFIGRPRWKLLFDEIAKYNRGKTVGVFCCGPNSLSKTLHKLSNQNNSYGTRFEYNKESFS
NADPH oxidase 5 (Homo sapiens), sequence (Q96PH1 whole entry, looked up): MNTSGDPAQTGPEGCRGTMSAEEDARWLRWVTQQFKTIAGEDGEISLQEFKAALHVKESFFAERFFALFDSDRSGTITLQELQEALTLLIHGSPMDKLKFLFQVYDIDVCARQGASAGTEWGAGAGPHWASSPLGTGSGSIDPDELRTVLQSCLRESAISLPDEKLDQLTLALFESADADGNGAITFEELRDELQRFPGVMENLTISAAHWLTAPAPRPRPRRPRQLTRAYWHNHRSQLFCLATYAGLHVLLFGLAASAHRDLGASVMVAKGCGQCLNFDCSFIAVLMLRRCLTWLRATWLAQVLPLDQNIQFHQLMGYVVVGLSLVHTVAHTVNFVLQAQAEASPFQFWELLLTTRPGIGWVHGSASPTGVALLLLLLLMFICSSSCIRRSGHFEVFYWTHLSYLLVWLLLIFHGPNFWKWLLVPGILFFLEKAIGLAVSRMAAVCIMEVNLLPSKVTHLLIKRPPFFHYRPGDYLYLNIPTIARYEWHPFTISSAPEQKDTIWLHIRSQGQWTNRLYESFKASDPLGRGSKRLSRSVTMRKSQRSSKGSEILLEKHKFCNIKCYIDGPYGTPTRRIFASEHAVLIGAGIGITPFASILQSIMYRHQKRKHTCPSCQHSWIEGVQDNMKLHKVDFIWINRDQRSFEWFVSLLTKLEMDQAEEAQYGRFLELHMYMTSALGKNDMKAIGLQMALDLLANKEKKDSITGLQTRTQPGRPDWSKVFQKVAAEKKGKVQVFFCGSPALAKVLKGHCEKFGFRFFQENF

Take `CCCCCCc1nc(-c2ccc(-c3ccc(Cl)c(Cl)c3)o2)c(C)c2c1[Si](C(C)C)(C(C)C)OC2`: the z-score in experiment [1] is -0.369 (inactive); in experiment [3], 1.88 (inactive); in experiment [4], -0.712 (inactive); in experiment [5] it was 0.627 (inactive); in experiment [6], -1.57 (inactive); in experiment [7] it was 1.7. Further, the z-score in experiment [8] is -4.51 (inactive); in [9], -2.74 (inactive); in [10], -4.66; in experiment [11] it was -2.55; in experiment [12], 0.438; in experiment [13], -1.55. In addition, the z-score is -3.25 in [14]; -4.25 in experiment [15]; -3.26 in [16]; 0.113 (inactive) in [17]; -0.977 in experiment [18]; -1.68 in experiment [19]. For the same molecule, in experiment [20], the z-score was -0.312 (inactive). Further, in experiment [2], the composite z-score was -0.198.

`COc1ccc(NN2C(C(O)c3ccc(N(C)C)cc3)C=CC3C(=O)N(C4CCCCC4)C(=O)C32)cc1` (stereo not given): the z-score in experiment [1] was -0.446 (inactive); in experiment [3] it was 5.03 (inactive); in [4] it was 0.589 (inactive); in experiment [5] it was 0.193 (inactive); in experiment [6], 0.484 (inactive); in experiment [7] it was -0.25. Further, the z-score in [8] was -0.759 (inactive); in experiment [9], -3.43 (inactive); in [10] it was -2.98; in experiment [11], -0.441; in [12] it was -1.13; in experiment [13], -0.173. The z-score was 0.0375 in [14]; -0.136 in experiment [15]; -0.134 in experiment [16]; -0.771 (inactive) in [17]; 0.651 in experiment [18]; -1.63 in experiment [19]. For the same molecule, the z-score in [20] is 0.19 (inactive). The same molecule yielded a composite z-score in experiment [2] of 0.384.

As for `COCCOC(=O)N1C(=O)[C@@]2(c3cc(C#CC4=CCCCC4)ccc31)[C@H](C(N)=O)[C@H]1C(=O)O[C@H](c3ccccc3)[C@H](c3ccccc3)N1[C@@H]2c1ccc(O)cc1`, the z-score is 1.04 (inactive) in experiment [1]; 1.19 (inactive) in experiment [3]; -0.933 (inactive) in experiment [4]; 0.161 (inactive) in [5]; -1.13 (inactive) in experiment [6]; 2.41 in experiment [7]. The z-score in experiment [8] was 1.11 (inactive); in experiment [9] it was 0.563 (inactive); in experiment [10] it was 2.76; in experiment [11], 0.282; in experiment [12], 0.326; in experiment [13] it was 0.581. Also, the z-score was -3.07 in experiment [14]; -4.54 in [15]; -1.89 in experiment [16]; 1.1 (inactive) in experiment [17]; -1.22 in experiment [18]; -0.992 in experiment [19]. Also, the z-score in [20] was -1.77 (inactive). Besides, the composite z-score in experiment [2] was determined as 0.148.

`C=CC[C@@]1(C(=O)N2CCCCC2)N=C(c2ccc(OCCCO)cc2)O[C@@H]1c1ccccc1CN=[N+]=[N-]`: the z-score was 0.279 (inactive) in [1]; 26 (active) in experiment [3]; 16 (active) in experiment [4]; 2.79 (inactive) in experiment [5]; 1.04 (inactive) in experiment [6]; 1.32 in experiment [7]. For the same molecule, the z-score was -0.935 (inactive) in experiment [8]; 1.43 (inactive) in experiment [9]; 1.05 in [10]; -0.933 in experiment [11]; 0.952 in experiment [12]; 0.192 in experiment [13]. For the same molecule, the z-score in [14] is -1.09; in experiment [15], -3.66; in experiment [16] it was 1.47; in experiment [17], -0.307 (inactive); in experiment [18] it was -1.01; in experiment [19], -0.18. The z-score in experiment [20] was -1.5 (inactive). The same molecule gave a composite z-score in [2] of 0.393.

For `COc1cc(CO)cc(I)c1O[C@H]1C=C(C(=O)NCCO)C[C@@H](N(C(=O)c2cc3ccccc3oc2=O)C2CCCCCC2)[C@@H]1O`, the z-score in [1] is 1.07 (inactive); in experiment [3], 4.63 (inactive); in experiment [4] it was -0.78 (inactive); in experiment [5], 1.19 (inactive); in [6] it was -1.9 (inactive); in experiment [7], 1.95. Besides, the z-score in experiment [8] is 0.202 (inactive); in experiment [9] it was 0.881 (inactive); in experiment [10] it was 1.2; in experiment [11], 0.062; in [12] it was 1.54; in [13], 1.11. Besides, the z-score in [14] was 0.443; in experiment [15] it was -0.704; in experiment [16] it was -1.63; in experiment [17], -1.51 (inactive); in experiment [18], -0.27; in experiment [19], -1.21. Moreover, the z-score in experiment [20] is 0.0258 (inactive). In addition, the composite z-score in [2] is -0.0646.
